Test results reported in the supplement of paper PMC4723716.
± gives the uncertainty stated by the source. The full ranking holds about 9,900 compounds; the median of “viability index relative to DMSO control” is about 1, and the lowest 2% start at about 0.85. This excerpt belongs to a sample that is enriched for the lowest values.

Test system: Plasmodium falciparum NF54 stage V gametocytes
Assay: viability index relative to DMSO control (fraction); higher = less gametocyte killing
Conditions: 2.5 µM, incubation time: 72 h
Protocol: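 Broad DOS informer set and blood-stage-active DOS compounds screened in duplicate at 2.5 µM against P. falciparum NF54 stage V gametocytes with the serum-free one-step SaLSSA (1536-well): 72 h at 37 °C under low oxygen, then saponin lysis and MitoTracker Red CMXRos staining, with high-content imaging. Viability index = viable-object count divided by the plate mean of DMSO wells (0 = killed, about 1 = inactive).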

[1] = library set: Broad Institute DOS
[2] = library set: Broad Institute Blood Stage

SMILES | viability index [1] | viability index [2]
CCC(=O)N1[C@H](CO)[C@@H]2c3ccccc3N(C(=O)c3cnccn3)C[C@@H]21 | 0.908 ± 0.3 | –
C[C@@H]1CN([C@@H](C)CO)C(=O)c2cccc(NC(=O)c3ccc(-c4nccs4)cc3)c2O[C@@H]1CN(C)C(=O)Nc1ccc(C(F)(F)F)cc1 | 0.556 ± 0.084 | –
CN(C)C(=O)c1cccc(-c2ccc([C@H]3[C@@H]4CN(Cc5ccccc5F)C[C@H]3N4)cc2)c1 | 1.05 ± 0.084 | –
COc1ccc(C#Cc2cccc(-c3nc(C(=O)N4CCN(Cc5ccccc5)CC4)cc4c3[C@H](CCO)N(S(=O)C(C)(C)C)C4)c2)cc1OC (some centres undefined) | 1.04 ± 0.11 | –
COc1ccc(S(=O)(=O)Nc2ccc3c(c2)CC(=O)N([C@@H](C)CO)C[C@@H](C)[C@H](CN(C)Cc2ccc(C(=O)Nc4ccccc4N)cc2)O3)cc1 | 0.836 ± 0.077 | –
N#C[C@H]1[C@H](c2ccc(C#Cc3ccccc3F)cc2)[C@@H](CO)N1C(=O)c1cccnc1 | 1.02 ± 0.033 | –
C[C@@H]1C/C=C/C[C@@H](c2cccc(Cl)c2)NC(=O)[C@H](Cc2ccccc2)N(C)C(=O)c2ccccc2O1.C[C@@H]1C/C=C\C[C@@H](c2cccc(Cl)c2)NC(=O)[C@H](Cc2ccccc2)N(C)C(=O)c2ccccc2O1 | 0.94 ± 0.029 | –
C[C@H]1CCCCO[C@H](CN(C)C(=O)Nc2ccc(C(F)(F)F)cc2)[C@@H](C)CN([C@@H](C)CO)C(=O)c2cc(NS(=O)(=O)c3cn(C)cn3)ccc2O1 | 1.01 ± 0.013 | –
CO[C@@H]1CN(C)C(=O)c2cc(NC(=O)Nc3cccc(Cl)c3)ccc2OC[C@H](C)N(C(=O)Nc2c(C)noc2C)C[C@H]1C | 1.07 ± 0.019 | –
CC(C)(C)[S@](=O)N1Cc2cc(C(=O)NCc3ccccc3F)nc(-c3cccc(-c4cncnc4)c3)c2[C@@H]1CCO | 0.89 ± 0.056 | –
COc1cccc(-c2ccc3n(c2=O)C[C@@H]2[C@@H](CO)[C@H](C(=O)N(C)C)[C@H]3N2C(=O)c2ccccn2)c1 | 1.04 ± 0.017 | –
C[C@H](CO)N1C[C@H](C)[C@H](CN(C)Cc2ccc(C(=O)Nc3ccccc3N)cc2)OCc2cnnn2CCCC1=O | 0.953 ± 0.042 | –
O=C(NC[C@@H]1[C@H](c2ccccc2)[C@H](CO)N1Cc1ccccn1)C1CCCC1 | 0.684 ± 0.14 | –
COc1ccccc1C#Cc1ccc([C@H]2[C@@H](C#N)N(C(=O)C3CCCC3)[C@H]2CO)cc1 | – | 0.583 ± 0.18
O=S(=O)(c1ccccc1)N1CCCCN2[C@H](C1)[C@H](c1ccc(C#CC3CCCC3)cc1)[C@@H]2CO | 1.03 ± 0.031 | –
CN1CCN(C(=O)C[C@H]2CC[C@@H]3[C@H](COC[C@@H](O)CN3C(=O)Nc3ccc4c(c3)OCO4)O2)CC1 | 1.05 ± 0.017 | –
COC(=O)c1ccc(CN2CC(=O)N3[C@H](CO)[C@@H](c4ccc(-c5cccnc5)cc4)[C@H]3C2)cc1 | 0.986 ± 0.01 | –
CCCC(=O)N1C[C@@]2(C1)CN([C@@H](CO)c1c2c2ccc(OC)cc2n1C)C(=O)Nc1cccc(F)c1 | 0.997 ± 0.13 | –
O=C(CC1CC1)N1CC[C@@H]2[C@H]1c1cc(-c3ccc(F)cc3)ccc1N[C@@H]2CO | 1.046 ± 0.009 | –
CC(C)CC#Cc1ccc([C@@H]2[C@H]3CN(C(=O)Nc4ccccc4)CCCCN3[C@H]2CO)cc1 | 0.542 ± 0.086 | –
OC[C@H]1CC[C@@H]2O[C@H](CCc3ccc(C#CCc4ccccc4)cc3)[C@H](n3cc(-c4ccccc4)nn3)C[C@@H]2O1 | – | 0.781 ± 0.043
CO[C@H]1CN(C)C(=O)c2ccc(NS(C)(=O)=O)cc2OC[C@H](C)N(CC2CC2)C[C@@H]1C | 1.03 ± 0.087 | –
O=C(Nc1ccc(C(F)(F)F)cc1)N[C@@H]1C=C[C@@H](CC(=O)N2CCCCC2)O[C@H]1CO | 1.111 ± 0.008 | –
C[C@H](CO)N1C[C@H](C)[C@@H](CN(C)Cc2cccc(C(=O)Nc3ccccc3N)c2)OCc2ccccc2-c2c(n(C)c3ccccc23)C1=O | 0.887 ± 0.053 | –
CC(C)CC#Cc1ccc([C@H]2[C@@H](CO)N3CCCCN(C(=O)Nc4ccccc4)C[C@H]23)cc1 | 0.782 ± 0.084 | –
O=C(Nc1ccccc1F)N1CCCCN2[C@H](CO)[C@H](c3ccc(/C=C/c4ccccc4)cc3)[C@H]2C1 | 0.492 ± 0.14 | –
